An excerpt weighted towards active compounds, which were near 3.4% of everything screened.
NRP1-CendR mod – modulators of CendR peptide binding to NRP-1, primary screen, biochemical, fluorescence polarization, uHTS. FAM-RPARPAR peptide binding to NRP-1. inhibition, % at 25 µM. AID 602438, 2012. hit rate 0.85% among 360,000. Neuropilin-1 (Homo sapiens), O14786;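 active means inhibition or corrected inhibition above about 18%, plus a signal ratio from 0.5 to 1.5, limit read from the data, passing the limit was not always enough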
KLK7 zymogen act – proKLK7 zymogen activators, primary screen, biochemical, fluorescence intensity. hit rate 0.9% among 370,000. activation, % at 7 µM. Kallikrein-7 (Homo sapiens), P49862. purified proKLK7, EDANS-DABCYL substrate fluorescence; 100% is mature enzyme control, 0% vehicle;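 active means activation above the mean of all tested compounds plus 3 SD, computed per campaign excluding outliers beyond control limits, cut at about 13% in these data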
Target sequence (P49862 whole entry, looked up): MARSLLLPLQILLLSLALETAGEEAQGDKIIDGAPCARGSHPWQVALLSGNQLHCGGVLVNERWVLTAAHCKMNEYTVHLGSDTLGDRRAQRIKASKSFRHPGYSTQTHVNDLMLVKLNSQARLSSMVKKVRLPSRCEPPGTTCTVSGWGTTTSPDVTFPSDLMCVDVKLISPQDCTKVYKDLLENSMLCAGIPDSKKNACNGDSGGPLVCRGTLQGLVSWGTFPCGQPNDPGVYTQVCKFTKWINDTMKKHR
sPLA2-III inh – human group III sPLA2 inhibitors, primary screen, biochemical, QFRET, BODIPY PC-A2 liposome substrate. Group 3 secretory phospholipase A2 (Homo sapiens), Q9NZ20. QFRET BODIPY PC-A2 liposome hydrolysis, fluorescence. inhibition, % at 12.2 µM. hit rate 0.56% among 370,000. AID 743126, 2013;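 active means inhibition above mean plus 3 SD of compounds lying within the high and low control bounds, cut at about 19% in these data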;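 further: 0% = median of test compound wells and 100% = no enzyme DMSO wells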
ADAM10 inh – human ADAM10 inhibitors, primary screen, biochemical, QFRET, HTS | Disintegrin and metalloproteinase domain-containing protein 10 (Homo sapiens), O14672 | recombinant ADAM10, EDANS/DABCYL FRET peptide cleavage, 3 h | inhibition, % at 7 µM | hit rate 0.62% among 370,000;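 active means inhibition above a per-campaign cutoff equal to the mean of compounds falling between control-based bounds plus 3 SD, cut at about 20% in these data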;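 further: 0% = DMSO wells while the 100% control is not disclosed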
ADAM17 inh – ADAM17 inhibitors, primary screen, biochemical, QFRET. recombinant ADAM17, EDANS/DABCYL FRET peptide cleavage. Disintegrin and metalloproteinase domain-containing protein 17 (Homo sapiens), P78536. hit rate 0.83% among 370,000. inhibition, % at 6.95 µM;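 active means inhibition above the mean of compounds lying between control limits plus 3 SD, set per campaign, cut at about 8.5% in these data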;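 further: 0% = DMSO-only wells as the low control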
KLK7 act conf – proKLK7 zymogen activators, confirmation, biochemical, fluorescence intensity, triplicate; shares compounds with KLK7 zymogen act; purified proKLK7, EDANS-DABCYL substrate fluorescence; scaled: vehicle 0, mature enzyme 100; activation, % at 7 µM; hit rate 68% among 3,200;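 active means activation, as change over the incubation, above the mean of all tested compounds plus 3 SD, cut at about 13% in these data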
EDANS-DABCYL int – EDANS-DABCYL substrate optical interference, artefact control for kallikrein-7 zymogen activator project, biochemical, fluorescence intensity, high throughput | shares compounds with KLK7 zymogen act | no enzyme, 4 h; solvent 0%, active enzyme control 100% | activation, % at 7 µM | hit rate 80% among 3,200 | AID 686952, 2013;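 active means activation above the all-compound mean plus 3 SD, ignoring values outside control-based bounds, cut at about 4.8% in these data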;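 further: value is the 4 h activation minus the activation read at time zero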
K7 EDANS ctr – optically interferes with EDANS-DABCYL fluorescence, kallikrein-7 activator counter-screen; shares compounds with KLK7 zymogen act; hit rate 20% among 250; EDANS-DABCYL peptide fluorescence interference, no enzyme; EC50, µM;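 active means compounds that raise the fluorescence signal in this interference counterscreen, with EC50 at or below 10 µM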;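 further: intact quenched peptide substrate alone read at 355 nm excitation and 520 nm emission; signal is fluorescence gain from T0 to T4 after four hours at room temperature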
The depositor's hits bear a star; i = inactive; . = not tested or not shown.

SMILES	NRP1-CendR mod	KLK7 zymogen act	sPLA2-III inh	ADAM10 inh	ADAM17 inh	KLK7 act conf	EDANS-DABCYL int	others
O=C(C1CCCN1S(=O)(=O)c1ccc([N+](=O)[O-])cc1)N1CCN(c2ccccc2)CC1 (stereo not given)	.	-1	8	-13	3	.	.
CC(C)C[C@@H]1COc2cccc(N3CCSCC3)c2S(=O)(=O)N1C	.	0	-1	1	0	.	.
CS(=O)(=O)c1ccc(-c2sc3cc4c(cc3c2C(=O)NN2CCOCC2)OCO4)cc1	18	43*	-6	i	-344	35*	28*	K7 EDANS ctr=>70
COc1cc(-c2nc3ccc(N4CCN(C)CC4)cc3[nH]2)cc(OC)c1OC	8	81*	0	i	i	64*	70*
CC(=O)Nc1ccc2nc3ccccc3nc2c1	-3	43*	4	-96	-46	46*	43*
O=C(NCC1CCN(C(=O)C(=O)c2cccs2)CC1)c1ccc2c(c1)CCO2	.	0	17	-2	-5	.	.
O=C(NNC(=S)Nc1ccc(Cl)c(Cl)c1)c1cccc([N+](=O)[O-])c1	-5	0	4	13	6	.	.
Oc1ccccc1/C=N/Nc1ccccc1	0	0	-5	-6	-1	.	.
C[C@H]1[C@H](c2ccccc2)Oc2cccc(NCCc3ccccc3)c2S(=O)(=O)N1Cc1cccc(F)c1	.	0	-1	-2	-4	.	.
COc1ccc(-c2nc3ccc(N4CCN(C)CC4)cc3c(=O)[nH]2)cc1	4	14*	0	-315	-118	3	5.5*
CCN(CC)S(=O)(=O)c1ccc(N2CCOCC2)c(NS(=O)(=O)c2ccc(C(C)C)cc2)c1	-15	0	-9	13	5	.	.
C(=C\c1ccccc1)/CSc1nnc(Cc2cccs2)n1-c1ccccc1	.	1	-4	1	3	.	.
CC(=O)C1=C(O)C(=O)N(CCC(=O)O)C1c1ccccc1[N+](=O)[O-] (stereo not given)	-6	-2	-4	-14	-6	.	.
COC(=O)[C@H](C)NC(=O)[C@@H]1CC=C[C@@H]2CCN(CCc3ccccc3)C(=O)[C@@H]21	.	.	-1	-3	-1	.	.
CC(C)c1nc(N(C)S(C)(=O)=O)nc(-c2ccc(F)cc2)c1/C=C/[C@H](O)C[C@@H](O)CC(=O)O	.	0	0	-2	0	.	.
CCCCNC(=O)CC1S/C(=N/N=C/c2ccc(OC)cc2)NC1=O (stereo not given)	-12	1	5	1	-2	.	.
COc1ccc(-c2c(C)oc3c(CN4CCCCC4C)c(O)ccc3c2=O)cc1 (stereo not given)	3	41*	-7	i	i	50*	52*
Cc1cnc(C(=O)OCC(=O)N2CC(C)CC(C)C2)cn1 (stereo not given)	6	0	5	-14	-4	.	.
COc1ccccc1CNC(=O)CN1C(=O)c2cccc(N)c2C1=O	7	50*	8	i	-214	-1	44*
Cc1ccc(NC(=O)CN(C)C(=O)C(C)OC(=O)c2ccccc2NCCO)cc1 (stereo not given)	-1	21*	-5	i	i	-2	-1
CN(C(=O)COC(=O)c1cnc(Cl)c(Cl)c1)C1CCS(=O)(=O)C1 (stereo not given)	-4	0	14	3	7	.	.
CC[C@]12c3[nH]c4cc(-c5ccco5)ccc4c3CCN1C(=O)[C@@H](CC(=O)NCCCN(C)C)C[C@@H]2C(=O)N1CCN(C(=O)C2CC2)CC1	0	64*	3	-279	-63	52*	66*
COc1ccc(OC)c(/C=N/NC(=O)c2ccc(=O)[nH]n2)c1	3	16*	-11	-9	-3	17*	20*
Cc1cccc(CNC(=O)c2ccc3c(c2)N(C)CCS3)c1	3	18*	3	i	i	-7	-6
CN1C=CC(=CC=C2C=CC(=O)C=C2)C=C1	-181	50*	-8	-33	-17	12	14*
SMILES	NRP1-CendR mod	KLK7 zymogen act	sPLA2-III inh	ADAM10 inh	ADAM17 inh	KLK7 act conf	EDANS-DABCYL int	others
COc1ccc(/C=N/NC(=O)c2nc(Cl)c(Cl)c(N)c2Cl)cc1COc1ccccc1F	-1	42*	-31	-392	-118	59*	72*
CC[C@H]1C(c2ccc(F)cc2)=NN(c2ccccc2)[C@@H]1CO	-11	22*	12	i	i	-94	-120
NC(=O)c1cc2ccc(O)cc2oc1=Nc1ccccc1	1	40*	-9	i	i	10	7.9*
CCC1OC23CCCCC2C(C#N)(C(=N)O3)C1(C#N)C#N (stereo not given)	-2	14*	-5	i	-411	68*	62*
COc1ccc(CCNC(=O)Nc2ccc3c(c2)c(=O)n(C)n3CC=C(C)C)cc1OC	1	26*	-9	i	i	3	5.4*
COc1ccc2c(c1)CNC2CS(=O)(=O)NCc1ccccc1 (stereo not given)	.	-1	2	-67	-18	.	.
COc1cc(NC(=O)c2ccc3c(c2)S(=O)(=O)N=C2CCCCCN23)cc(OC)c1	-3	15*	-2	-1	1	6	1
Cc1ccc(-n2nnnc2SCC(=O)Nc2sc(C)c(C)c2C#N)cc1C	-20	0	-4	2	-2	.	.
CC(=O)CC[C@H]1CC[C@]2(CCCN(C(=O)c3ccno3)C2)O1	.	0	1	-2	-1	.	.
CS(=O)(=O)Nc1ccc(-c2cn3cccnc3n2)cc1	-5	123*	2	i	i	39*	39*
